The results in this text go back to PubChem BioAssay.

Assay [1] in a line: inhibitors of TNFa-induced NFkB p65 translocation, primary screen, imaging, HUVEC, MLSMR starter and 10KST1 sets (AID 438;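 active = inhibition above 20% together with a positive visual image hit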;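 note: compound added about 3h40 before a 20 min TNFalpha stimulation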;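 for inhibition: signal is the nuclear over cytoplasmic p65 intensity ratio per well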). As to conditions: HUVEC TNFa-induced p65 nuclear translocation; cell count: measured here: nuclei count (cytotoxicity indicator), at 2.08 µM; inhibition: at 2 µM, stronger effect = higher value, 0% TNFa-plus-vehicle, 100% no-TNFa wells.
Assay [2] is described as follows: endothelial E-selectin expression blockers – imaging, HUVEC, immunofluorescence, MLSMR starter and 10KST1 sets, primary screen (AID 487;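 active = visually confirmed hit in the image check and inhibition above 20%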;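 for inhibition: signal is fraction of cell area covered by stained E-selectin grains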;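 for nuclei count: 100% = median nuclei count of all wells on the same plate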). As to conditions: HUVEC TNFalpha-induced E-selectin immunofluorescence imaging, at 2 µM; inhibition: stronger effect = higher value; nuclei count: measured here: cell number, toxicity.
The nature of assay [3]: Primary imaging screen for DUSP6 inhibitors that restore phospho-Erk in transfected HeLa cells, chemical complementation (AID 609;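 active = compounds giving at least 50% inhibition in the cell-based MKP-3 phosphatase rescue imaging test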;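 for inhibition: phospho-Erk level distribution per well compared with pooled transfected vehicle control wells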). As to conditions: HeLa MKP-3 transfected, phospho-Erk imaging KS statistic, at 10 µM, cells stimulated with TPA for 15 min.
Assay [4] addresses Dual specificity protein phosphatase 6 (Homo sapiens) (UniProt Q16828). The description is as above. As to conditions: HeLa MKP-3 transfected, phospho-Erk imaging KS statistic; at 10 µM; stronger effect = higher value; cells stimulated with TPA for 15 min.
Assay [5] concerns the target Voltage-gated potassium channel subunit beta-2 (Rattus norvegicus) (UniProt P62483). In words: inhibitors of rat Kvbeta2 reductase activity – biochemical, NADPH fluorescence, primary screen (AID 622).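 Note: slope of raw intensity against log time taken from 70 to 1610 s.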 As to conditions: recombinant KvBeta, 4-cyanobenzaldehyde reduction, at 10 µM, stronger effect = higher value.
The target is the same in assay [6]. In words: enhancers of rat Kvbeta2 NADPH turnover – biochemical, NADPH fluorescence, primary screen (AID 623;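 active = NADPH fluorescence slope more negative than the mean of all samples by about 3 SD, 99.7% confidence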;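 note: fluorescence intensity change per second fitted from 20 to 320 s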). As to conditions: Recombinant KvBeta, NADPH fluorescence decrease slope, 10 min; at 10 µM; stronger effect = lower value.
The target in assay [7] is Muscarinic acetylcholine receptor M4 (Homo sapiens) (UniProt P08173). In words: M4-linked GIRK flux change, two-sided – cell-based, HEK293 M4/GIRK, thallium flux, BTC-AM, M4 allosteric agonist project, primary screen (AID 625;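 active = fluorescence slope after compound addition differing from the mean of all tested samples at 99.7% confidence, mostly higher but some lower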;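 note: thallium influx through GIRK channels coupled to M4 in HEK293 cells with BTC-AM dye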). As to conditions: at 10 µM, actives lie on both sides.
Assay [8] is described as follows: inhibitors of larval lipid processing in zebrafish, primary screen, whole organism, PED6 fluorescence, gall bladder and intestine (AID 686;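 active = a full or partial loss of lipid-probe fluorescence in the fish gall bladder, intestine or both, judged by eye; inactive = no fluorescence loss, or compound toxic to the fish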;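 note: larvae 5 to 7 days old with five fish per well; signal comes from phospholipase A2 cleavage of quenched PED6 carried via bile; overnight exposure to compound and PED6 before scoring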). As to conditions: Zebrafish larvae PED6 lipid processing, fluorescence scoring; screened at 20 µM (by protocol).
Assay [9] is described as follows: loss of swimming-algae plug formation – whole organism, Chlamydomonas reinhardtii, WT vs cilia-less mutant, absorbance, 96-well, primary screen (AID 463189;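 active = inhibition at or above 50% relative to wild type and mutant plate controls; inactive = inhibition below 50%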;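 note: 0% = wild type cc124 cells in DMSO and 100% = ciliumless bld1 mutant cells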). As to conditions: Chlamydomonas reinhardtii gravitaxis, OD600 absorbance, 2 days; at 10 µM; stronger effect = higher value.
In assay [10] the target is Alpha-2C adrenergic receptor (Homo sapiens) (UniProt P18825). In words: compounds altering alpha2C-coupled GIRK flux – cell-based, HEK293 alpha2C/GIRK1/2, thallium flux, primary screen (AID 624;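 active = fluorescence slope after compound addition differing from the mean of all screened samples at 99.7% confidence, in either direction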;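 note: slope of fluorescence ratio to pre-addition baseline per second over 15 to 24 s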). As to conditions: thallium flux BTC fluorescence, at 10 µM, actives lie on both sides.
Where [11] appears, read: measured here: cell density z-score.
Where [12] appears, read: measured here: nuclear c-Myc green intensity z-score.
Where [13] appears, read: measured here: nuclear pErk red intensity z-score, stronger effect = higher value.

Activity calls are given as the source filed them.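 Rule for the calls, unless noted: active = fluorescence slope higher than the sample average by over 3 SD (cut at about -0.22 in these data, passing the limit was not always enough); inactive = the rest.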

Voltage-gated potassium channel subunit beta-2 (Rattus norvegicus), sequence (P62483 whole entry, looked up): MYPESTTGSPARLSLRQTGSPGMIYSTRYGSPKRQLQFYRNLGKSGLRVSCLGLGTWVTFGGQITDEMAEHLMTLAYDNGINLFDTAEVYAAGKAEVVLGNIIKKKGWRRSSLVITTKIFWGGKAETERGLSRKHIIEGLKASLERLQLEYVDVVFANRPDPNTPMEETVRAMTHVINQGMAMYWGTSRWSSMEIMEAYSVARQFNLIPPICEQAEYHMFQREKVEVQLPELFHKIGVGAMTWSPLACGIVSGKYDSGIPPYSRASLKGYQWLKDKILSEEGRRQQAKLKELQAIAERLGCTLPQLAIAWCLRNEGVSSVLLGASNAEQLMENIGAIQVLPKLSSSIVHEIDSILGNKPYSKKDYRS
Dual specificity protein phosphatase 6 (Homo sapiens), sequence (Q16828 whole entry, looked up): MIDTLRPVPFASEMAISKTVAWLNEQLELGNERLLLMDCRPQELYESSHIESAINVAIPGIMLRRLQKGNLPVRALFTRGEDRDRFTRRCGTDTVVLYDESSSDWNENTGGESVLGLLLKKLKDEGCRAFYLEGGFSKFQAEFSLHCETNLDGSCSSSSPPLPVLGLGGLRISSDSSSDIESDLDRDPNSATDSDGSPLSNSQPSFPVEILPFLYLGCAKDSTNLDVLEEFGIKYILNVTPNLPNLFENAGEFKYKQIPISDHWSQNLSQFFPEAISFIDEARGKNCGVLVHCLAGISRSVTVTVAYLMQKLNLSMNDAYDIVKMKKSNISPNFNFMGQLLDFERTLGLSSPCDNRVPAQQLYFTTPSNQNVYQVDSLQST
Muscarinic acetylcholine receptor M4 (Homo sapiens), sequence (P08173 whole entry, looked up): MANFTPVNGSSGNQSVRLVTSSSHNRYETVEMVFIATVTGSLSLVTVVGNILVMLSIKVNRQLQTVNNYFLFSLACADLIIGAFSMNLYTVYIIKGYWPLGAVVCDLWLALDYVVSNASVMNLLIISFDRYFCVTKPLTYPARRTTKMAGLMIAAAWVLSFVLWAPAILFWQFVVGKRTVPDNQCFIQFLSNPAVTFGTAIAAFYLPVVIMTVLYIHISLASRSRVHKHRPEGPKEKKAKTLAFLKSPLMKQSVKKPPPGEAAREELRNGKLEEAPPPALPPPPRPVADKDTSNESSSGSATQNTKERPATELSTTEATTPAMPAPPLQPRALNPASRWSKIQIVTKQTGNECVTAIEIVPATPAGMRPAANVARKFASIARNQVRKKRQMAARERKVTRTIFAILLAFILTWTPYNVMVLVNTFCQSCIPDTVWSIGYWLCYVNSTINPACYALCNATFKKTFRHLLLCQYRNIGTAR
Alpha-2C adrenergic receptor (Homo sapiens), sequence (P18825 whole entry, looked up): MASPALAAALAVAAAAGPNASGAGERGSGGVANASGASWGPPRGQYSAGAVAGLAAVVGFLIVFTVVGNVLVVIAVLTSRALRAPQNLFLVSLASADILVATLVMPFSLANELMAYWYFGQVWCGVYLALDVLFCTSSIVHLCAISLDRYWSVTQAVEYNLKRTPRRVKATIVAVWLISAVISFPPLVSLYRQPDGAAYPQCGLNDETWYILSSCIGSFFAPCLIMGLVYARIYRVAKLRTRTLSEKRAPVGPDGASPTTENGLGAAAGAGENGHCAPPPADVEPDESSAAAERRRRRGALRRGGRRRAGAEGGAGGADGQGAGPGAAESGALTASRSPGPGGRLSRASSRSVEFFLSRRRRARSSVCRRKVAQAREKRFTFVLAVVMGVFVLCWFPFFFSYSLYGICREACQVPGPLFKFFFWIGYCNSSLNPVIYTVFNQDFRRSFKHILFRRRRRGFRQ

`CCOC(=O)C1/C(=N\O)CC(C)(O)C(C(=O)OCC)C1c1ccc(OC)c(OC)c1` (stereo unspecified): the cell count in assay [1] was found to be 573. For the same compound, the inhibition was -0.9% (inactive) in assay [1], -36% (inactive) in assay [2], 1.98% (inactive) in assay [4] and 1.71% (inactive) in assay [9]. Besides, the nuclei count in assay [2] is 149%. Further, the z-score in [3] (setting [11]) is 0.422; in assay [3] (setting [12]) it was -0.512; in [3] (setting [13]), -0.582. For the same compound, the fluorescence slope in assay [5] was -0.416 (inactive); in [7], 0.0045 (inactive). The NADPH fluorescence slope in [6] is -5.9e-05 (inactive). Moreover, the outcome in [8] was inactive.
For `COC(=O)CSc1ncnc2c1sc1nc(-c3ccco3)c3c(c12)CC(C)(C)OC3`, in assay [1], the cell count is 514. Further, the inhibition in [1] was -12.6% (inactive); in assay [2], -71.6% (inactive); in [4] it was 9.91% (inactive); in assay [9], -8.07% (inactive). Further, in assay [2], the nuclei count was 130%. Further, the z-score in assay [3] (setting [11]) was -0.117; in assay [3] (setting [12]), 0.288; in assay [3] (setting [13]), -0.223. In addition, the fluorescence slope was -0.364 (inactive) in assay [5] and 0.00608 (inactive) in assay [7]. Besides, the NADPH fluorescence slope in assay [6] is -2e-06 (inactive). Also, the outcome in assay [8] was inactive.
Consider `CCOC(=O)C1(c2nc(N)cs2)COC(=O)C1` (stereo unspecified), for which the cell count in assay [1] was 529. Moreover, the inhibition in [1] was -7.1% (inactive); in [2], 15.9% (inactive); in assay [4], 16% (inactive); in assay [9], -13.2% (inactive). For the same compound, the nuclei count in assay [2] came to 110%. The z-score was 1.01 in assay [3] (setting [11]), 1.47 in [3] (setting [12]) and -1.03 in [3] (setting [13]). Besides, the fluorescence slope was -0.497 (inactive) in [5] and 0.00548 (inactive) in assay [7]. For the same compound, the NADPH fluorescence slope in [6] was -5e-05 (inactive). In assay [8], the compound was classed as inactive.
Take `O=C(NC1CCCCC1)Nn1c(-c2ccccc2)nc2ccccc2c1=O`: the cell count in [1] was determined as 695. Further, the inhibition is -7.6% (inactive) in assay [1], -60.6% (inactive) in assay [2], -9.53% (inactive) in assay [4] and 2.04% (inactive) in assay [9]. Moreover, the nuclei count in [2] came to 203%. Moreover, the z-score was -0.332 in assay [3] (setting [11]), -0.26 in assay [3] (setting [12]) and 0.432 in [3] (setting [13]). Further, the fluorescence slope is -0.473 (inactive) in assay [5] and 0.00473 (inactive) in [7]. In assay [6], the NADPH fluorescence slope is -0.000129 (inactive). For the same compound, the compound was called inactive in assay [8].
With `CC1(C)Cc2c(c(-c3ccccc3)[nH]c(=O)c2C#N)CS1`, the cell count in assay [1] came to 499. Further, the inhibition in [1] was -15.7% (inactive); in assay [2] it was -47.8% (inactive); in assay [4], 14.7% (inactive); in assay [9] it was -6.24% (inactive). Also, the nuclei count in [2] is 131%. Further, the z-score in assay [3] (setting [11]) was 1.65; in assay [3] (setting [12]), -1.74; in [3] (setting [13]), -0.608. Besides, the figures for the fluorescence slope in assay [5] and in [7] were -0.426 (inactive) and 0.0044 (inactive), respectively. Further, in [6], the NADPH fluorescence slope was -2.8e-05 (inactive). In assay [8], the compound was called inactive.
`Nc1nonc1C(=O)NCCN=Cc1cc(Cc2ccccc2)cc(Br)c1O`: the cell count in assay [1] worked out at 537. The inhibition is -4.9% (inactive) in assay [1], 49.5% (inactive) in assay [2], -1.98% (inactive) in assay [4] and -5.78% (inactive) in assay [9]. This compound also had a nuclei count in [2] of 156%. Also, the z-score was -0.875 in [3] (setting [11]), 1.06 in assay [3] (setting [12]) and 0.686 in assay [3] (setting [13]). Also, the fluorescence slope is -0.41 (inactive) in [5] and 0.00522 (inactive) in assay [7]. In addition, the NADPH fluorescence slope in assay [6] is -6.3e-05 (inactive). Also, in assay [8], the outcome was inactive.
As to `COc1ccc(-n2ccc(=O)c3c2CCCC3=O)cc1`, the cell count in assay [1] was 538. Moreover, the inhibition in assay [1] was -18% (inactive); in assay [2], -24.2% (inactive); in assay [4] it was -3.97% (inactive); in assay [9] it was -7.89% (inactive). Besides, the nuclei count in assay [2] was 175%. For the same compound, the z-score in [3] (setting [11]) was 0.411; in [3] (setting [12]), 1.24; in assay [3] (setting [13]), 0.919. Moreover, the fluorescence slope was -0.383 (inactive) in [5] and 0.00531 (inactive) in [7]. The NADPH fluorescence slope in [6] is -5.1e-05 (inactive). Besides, in assay [8], the outcome was inactive.
Consider `N#Cc1nc(-c2cccs2)oc1NCCN1CCOCC1`, for which the cell count in [1] was determined as 666. Moreover, the inhibition was 6.6% (inactive) in assay [1], -60.7% (inactive) in assay [2], 10.9% (inactive) in [4] and 6.5% (inactive) in assay [9]. Also, the nuclei count in [2] was 146%. Also, the z-score in assay [3] (setting [11]) was 0.927; in assay [3] (setting [12]) it was 0.0167; in assay [3] (setting [13]) it was -0.446. Further, the figures for the fluorescence slope in [5] and in assay [7] were -0.0476 (inactive) and 0.00626 (inactive), respectively. Moreover, in assay [6], the NADPH fluorescence slope is -2.5e-05 (inactive). The compound was called inactive in assay [8].
For `COc1cccc(/C(O)=C2/C(=O)C(=O)N(CCCN(C)C)C2c2cccc(Cl)c2)c1` (stereo unspecified), the cell count in assay [1] was 339. Further, the inhibition in assay [1] is -13.6% (inactive); in assay [2] it was -326% (inactive); in assay [4], 11.3% (inactive); in [9] it was 1.66% (inactive). In assay [2], this compound returned a nuclei count of 182%. Further, the z-score in [3] (setting [11]) is 0.0823; in assay [3] (setting [12]), -0.754; in assay [3] (setting [13]), 0.354. Besides, in assay [5], the fluorescence slope is -0.436 (inactive). Also, the NADPH fluorescence slope in assay [6] is -5.7e-05 (inactive). The slope in assay [10] was 0.00508 (inactive). In addition, in assay [8], the compound was called inactive.
As to `CC(C)(C)c1nnc2sc(SCC(=O)c3ccccc3)nn2c1=O`, the cell count in assay [1] was found to be 619. Also, the inhibition was 3.4% (inactive) in assay [1], -55% (inactive) in assay [2], -7.67% (inactive) in assay [4] and 11.5% (inactive) in assay [9]. Moreover, in assay [2], the nuclei count is 105%. For the same compound, the z-score in assay [3] (setting [11]) is -1.21; in assay [3] (setting [12]), -0.101; in assay [3] (setting [13]) it was 1.16. Also, the fluorescence slope was -0.455 (inactive) in assay [5] and 0.00537 (inactive) in [7]. The NADPH fluorescence slope in [6] was -6.8e-05 (inactive). Besides, the call in assay [8] was inactive.
`CCCc1nc(NC2CCCCC2)c(C#N)c2c1COC(C)(C)C2`: the cell count in assay [1] was 517. The inhibition in assay [1] is -11.1% (inactive); in assay [2], -55.9% (inactive); in assay [4], -3.95% (inactive); in assay [9], -12.9% (inactive). This compound had a nuclei count in assay [2] of 114%. The z-score in assay [3] (setting [11]) is -0.306; in [3] (setting [12]), -0.0962; in assay [3] (setting [13]), -0.825. For the same compound, the fluorescence slope was -0.492 (inactive) in assay [5] and 0.00613 (inactive) in [7]. In addition, in assay [6], the NADPH fluorescence slope is -6.5e-05 (inactive). Moreover, the compound was called inactive in [8].
As for `O=C1CCC(=O)N1CN(Cc1ccco1)CN1C(=O)CCC1=O`, the cell count in assay [1] stood at 512. Also, the inhibition in assay [1] is -4.8% (inactive); in [2] it was -33.2% (inactive); in assay [4], 37.7% (inactive); in assay [9], 13.2% (inactive). In assay [2], the nuclei count was found to be 158%. The z-score was 2.24 in [3] (setting [11]), -1.47 in [3] (setting [12]) and 0.89 in [3] (setting [13]). For the same compound, the fluorescence slope in [5] is -0.376 (inactive); in assay [7] it was 0.00674 (inactive). Also, in [6], the NADPH fluorescence slope is -1.3e-05 (inactive). Also, the result in assay [8] was inactive.

What is called inhibition is the change of the read-out against control, counted positive when it falls.
